About 79,000 compounds went through this panel and 15% of them were active in at least one assay; those are over-represented in the sample as a whole. Unmarked numbers belong to inactive results. Calls of active or inactive are those of the source. Rule as the data show it: active = growth inhibition above about 70%; inactive = the rest.
Legend:
[1] = NCI Yeast Anticancer Drug Screen. Data for the rad50 strain (AID 155);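 also: 0% = growth of vehicle-only cultures of the same strain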; settings: S. cerevisiae rad50 strain growth inhibition, active compounds read high
Method in brief: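 Vehicle-treated cultures provide the reference for the growth inhibition reported for compound-exposed, repair-deficient yeast.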

[2] = NCI Yeast Anticancer Drug Screen. Data for the mec2-1 strain (AID 157); settings: S. cerevisiae mec2-1 strain, active compounds read high
Method in brief: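 mec2-1 yeast strain, carrying an alteration in DNA damage repair or cell cycle control, was exposed to compounds; growth inhibition was measured relative to vehicle-treated controls.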

[3] = NCI Yeast Anticancer Drug Screen. Data for the sgs1 mgt1 strain (AID 161);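 also: 0% = growth of cultures given vehicle only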; settings: S. cerevisiae sgs1 mgt1 strain, active compounds read high
Method in brief: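 Compounds are added to genetically altered yeast, and growth is compared with cultures given vehicle alone to give percent inhibition.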

[4] = NCI Yeast Anticancer Drug Screen. Data for the cln2 rad14 strain (AID 165);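 also: 0% = growth equal to vehicle treated cultures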; settings: S. cerevisiae cln2 rad14 strain, active compounds read high
Method in brief: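 Yeast carrying cln2 and rad14 alterations (cell cycle control and DNA damage repair) were exposed to compounds. Growth inhibition was measured against vehicle-treated controls.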

[5] = NCI Yeast Anticancer Drug Screen. Data for the bub3 strain (AID 167); settings: S. cerevisiae bub3 mutant strain, active compounds read high
Method in brief: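 Mutant yeast screening strain plus compound; vehicle-treated cultures serve as the 0% inhibition reference.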

[6] = NCI Yeast Anticancer Drug Screen. Data for the mlh1 rad18 strain (AID 175); settings: S. cerevisiae mlh1 rad18 strain growth inhibition, active compounds read high
Method in brief: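 Growth inhibition of the yeast strain was measured after compound exposure and expressed relative to vehicle-treated controls. The strain carries defined defects in DNA damage repair.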

[7] = at 5.0 µM (retest, dose inferred, filed as 0.5)
[8] = at 50.0 µM (retest, dose inferred, filed as 5.0)

SMILES	growth inhibition [1, 7]	growth inhibition [1, 8]	growth inhibition ([1]; at 50.0 µM)	growth inhibition [2, 7]	growth inhibition [2, 8]	growth inhibition ([2]; at 50.0 µM)	growth inhibition [3, 7]	growth inhibition [3, 8]	growth inhibition ([3]; at 50.0 µM)	growth inhibition [4, 7]	growth inhibition [4, 8]	growth inhibition ([4]; at 50.0 µM)	growth inhibition [5, 7]	growth inhibition [5, 8]	growth inhibition ([5]; at 50.0 µM)	growth inhibition [6, 7]	growth inhibition [6, 8]	growth inhibition ([6]; at 50.0 µM)
O=C1CCCC/C1=C(\Br)I	35%	99% (active)	89.1% (active)	31%	100% (active)	92.3% (active)	28%	100% (active)	91.2% (active)	19%	93% (active)	91.4% (active)	45%	100% (active)	89.1% (active)	31%	99% (active)	93% (active)
COC(=O)[C@@H]1c2cc3c(c(O)c2[C@@H](OC2OC(C)C(OC)C(C)(OC)C2OC)C[C@]1(C)O)C(=O)c1c(O)cc2c(c1C3=O)O[C@H]1O[C@]2(C)[C@H](O)[C@@H](N(C)C)[C@@H]1O (some centres not stated)	61%	98% (active)	90.8% (active)	45%	99% (active)	93% (active)	35%	99% (active)	92.3% (active)	33%	98% (active)	90.6% (active)	60%	99% (active)	91.2% (active)	79% (active)	98% (active)	89.8% (active)
C/C(=C\c1ccccc1)c1ccncc1	-17%	48%	64.7%	14%	12%	44.2%	-8%	51%	65.6%	-8%	21%	35.9%	-9%	48%	45.8%	-11%	24%	54.9%
CN(C)C(=S)/N=c1\ss/c(=N/C(=S)N(C)C)n1-c1ccc([N+](=O)[O-])cc1	6%	32%	97.8% (active)	18%	41%	93.3% (active)	1%	33%	97.8% (active)	-7%	-2%	91.3% (active)	5%	4%	98.8% (active)	4%	30%	98.2% (active)
CC1=NN(c2nc(N)nc(C(C)Sc3cc(Cl)c(C)cc3S(N)(=O)=O)n2)C(C)(C)C1 (configuration not stated)	4%	18%	-51%	-1%	-24%	-25.8%	8%	1%	-10.6%	29%	-6%	40.9%	41%	26%	-17.1%	-6%	0%	2.9%
CCCN(CCC)CC(O)c1cc(-c2ccccc2)nc2c(Cl)cc(Cl)cc12 (configuration not stated)	3%	90% (active)	98.3% (active)	-2%	100% (active)	98.2% (active)	2%	81% (active)	98% (active)	-5%	99% (active)	97.8% (active)	-1%	99% (active)	98.2% (active)	-2%	94% (active)	92.2% (active)
CCOC(=O)/C(Cl)=C(\OCC)C(=O)OCC	14%	10%	-6.4%	6%	13%	12.3%	2%	19%	20%	-5%	19%	44.9%	-1%	8%	26.4%	12%	22%	21.1%
CCN(CC)CCCNc1nccc2c(C)c3[nH]c4ccncc4c3cc12	41%	54%	59.4%	18%	33%	-2%	38%	43%	-1.7%	19%	23%	10.1%	24%	22%	-6.45%	48%	64%	-36.5%
Cc1ccc(C(=Nc2ccccc2)N=P(c2ccccc2)(c2ccccc2)c2ccccc2)cc1	56%	98% (active)	90.6% (active)	45%	99% (active)	91.9% (active)	46%	100% (active)	90.5% (active)	39%	99% (active)	89.5% (active)	45%	99% (active)	88.2% (active)	61%	99% (active)	91.5% (active)

From PubChem BioAssay (NCI)
